According to the supplement of paper PMC10646978:
± gives the standard deviation.

What was measured:
Conditions in all cases: modulator concentration 10 µM
[1] = system: RAW-Dual (murine macrophage reporter line); assay: NF-kB reporter (SEAP) activity fold change vs agonist alone; higher = enhanced NF-kB activity
How it was run: (§1)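 Compound reached 10 μM final in each well by pin transfer, onto RAW-Dual murine macrophage reporter cells seeded at 50 000 per well in 384-well plates. After 1 hour at 37 °C, the cells were stimulated overnight with a PRR agonist. SEAP in the supernatant was read with QUANTI-Blue at 620 nm absorbance for NF-κB, and Lucia luciferase was read with QUANTI-Luc luminescence for IRF. Each signal was turned into fold change against the mean agonist-only control on the same plate, and two replicate plates were averaged with propagated errors.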

[2] = system: RAW-Dual (murine macrophage reporter line); assay: IRF reporter (Lucia luciferase) activity fold change vs agonist alone; higher = enhanced IRF activity
How it was run: as §1

[3] = system: RAW-Dual (murine macrophage reporter line); assay: viability score (confluency relative to resting cells, overnight) (fraction); higher = more viable, active = viable (0.7 or more)
How it was run: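 Overnight exposure to 10 μM final compound was carried out on RAW-Dual macrophages in 384-well plates. IncuCyte software generated two confluency masks over all wells imaged with IncuCyte. The viability score gives confluency in relation to resting cells. A compound met the cutoff if each mask exceeded 70% of resting cells.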

[4] = agonist: CpG ODN 1826 0.5 ug/mL

Row | SMILES | NF-kB reporter [1, 4] | NF-kB reporter ([1]; agonist: LPS 0.1 ug/mL) | NF-kB reporter ([1]; agonist: MPLA […]) | IRF reporter ([2]; agonist: 3'3'-cGAMP 10 ug/mL) | IRF reporter ([2]; agonist: LPS 0.1 ug/mL) | IRF reporter ([2]; agonist: MPLA […]) | viability score [3]
1 | CN(C)CCOC(=O)COc1ccc(Cl)cc1.Cl | 1.11 ± 0.084 | 1.09 ± 0.088 | 1.01 ± 0.038 | 0.882 ± 0.076 | 0.963 ± 0.043 | 0.964 ± 0.08 | 0.999 (active)
2 | Cc1c(C(=O)NN)sc(-c2ccccc2)c1C#N | 0.868 ± 0.071 | 1.13 ± 0.074 | 0.987 ± 0.034 | 0.562 ± 0.071 | 1.08 ± 0.12 | 1.43 ± 0.29 | 0.998 (active)
3 | NC(=O)c1ccc(N2CCOCC2)c([N+](=O)[O-])c1 | 1.04 ± 0.087 | 1 ± 0.089 | 0.935 ± 0.026 | 0.984 ± 0.067 | 1.02 ± 0.05 | 1.01 ± 0.1 | 0.993 (active)
4 | O=C1CCC(=O)N1CC(O)Cn1c2ccc(Cl)cc2c2cc(Cl)ccc21 (stereo unspecified) | 0.671 ± 0.035 | 0.816 ± 0.065 | 0.896 ± 0.05 | 0.839 ± 0.04 | 1.24 ± 0.25 | 1.19 ± 0.39 | 0.922 (active)
5 | COc1cccc(C=NNc2nnc(C)c(=O)[nH]2)c1OC | 0.888 ± 0.27 | 1.08 ± 0.094 | 0.993 ± 0.12 | 0.952 ± 0.038 | 1.09 ± 0.22 | 1.15 ± 0.29 | 1.01 (active)
6 | O=C(O)c1cc(Nc2ccnc3cc(Cl)ccc23)ccc1O | 1.04 ± 0.082 | 1.02 ± 0.088 | 0.932 ± 0.044 | 0.963 ± 0.05 | 1.02 ± 0.056 | 0.96 ± 0.18 | 1 (active)
7 | Cc1ccc(NC(=O)c2ccccc2Oc2ccccc2)cc1 | 0.689 ± 0.055 | 1.1 ± 0.097 | 1.24 ± 0.059 | 0.881 ± 0.08 | 1.09 ± 0.14 | 1.76 ± 0.41 | 1 (active)
8 | CC(=O)Nc1nnc(CCS(=O)(=O)c2ccc(Br)cc2)s1 | 0.951 ± 0.054 | 1.05 ± 0.064 | 0.93 ± 0.079 | 0.908 ± 0.032 | 1.46 ± 0.094 | 1.16 ± 0.12 | 1.01 (active)
9 | O=C(Nc1ccon1)C1CN(C(=O)COc2ccccc2F)C1 | 1.08 ± 0.18 | 1.07 ± 0.14 | 1.04 ± 0.1 | 1.06 ± 0.042 | 1.25 ± 0.24 | 1.33 ± 0.2 | 0.992 (active)
10 | COc1ccc2cc(CCC(C)=O)ccc2c1 | 1.23 ± 0.19 | 1.19 ± 0.56 | 1.06 ± 0.11 | 0.931 ± 0.03 | 1.18 ± 0.45 | 1.2 ± 0.098 | 0.95 (active)
11 | O=C(NCC1CCCN1c1nccs1)C1CC1 (stereo unspecified) | 0.946 ± 0.045 | 1.02 ± 0.12 | 1.13 ± 0.084 | 0.973 ± 0.07 | 1.03 ± 0.23 | 1.18 ± 0.54 | 0.99 (active)
12 | C1CCC(N2NC2C2NN2C2CCCCC2)CC1 (stereo unspecified) | 1.01 ± 0.22 | 1.03 ± 0.11 | 0.964 ± 0.091 | 0.938 ± 0.024 | 1.23 ± 0.19 | 1.05 ± 0.11 | 1.01 (active)
13 | Cc1oncc1CNC(=O)c1ccc(C(C)(C)C)cc1 | 1.18 ± 0.089 | 1.1 ± 0.083 | 1.07 ± 0.049 | 0.779 ± 0.039 | 1.01 ± 0.05 | 1.02 ± 0.099 | 0.996 (active)
